# Compound activity: PubChem BioAssay, National Center for Advancing Translational Sciences (NCATS)
# This is one part of a sample in which hits are shown more often than they occur.
# KDM5B inh: inhibitors of human KDM5B histone demethylase; KDM5B demethylase, FDH-coupled NADH fluorescence (FDH is formaldehyde dehydrogenase); Potency, µM (top dose mostly 57.7 µM), hits mostly inhibitors; Q9UGL1; AID 1347165; hit rate 2.6% among 220,000; active = well fitted inhibition curve with a large enough effect; note: nearly all actives have a fitted effect of over 70% in size
#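 Inhibition is measured as reduced NADH fluorescence generation from FDH coupling to formaldehyde release. Truncated KDM5BΔAP at 200 nM final acts on H3K4me3 peptide (12.5 µM in substrate mix) in pH 7.5 HEPES buffer with Tween-20, 30 min, room temperature.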
# Numbers stand for hits; – = inactive.
SMILES,KDM5B inh
COCC(=O)N[C@@H]1CN(Cc2ccccc2)C[C@H]1CN(C)C,–
O=C(NCc1nnc2c(-c3nc(C4CC4)no3)cccn12)c1ccc(F)cc1,22.4µM
CCc1ccc(N2CC(c3noc(C4(c5ccccc5)CC4)n3)CC2=O)cc1 (centres undefined),–
Cc1ccc(S(=O)(=O)NCC(=O)O)cc1C,–
CC(=O)Nc1ccc(NC(=O)C2CC(=O)N(c3n[nH]c4cccc(F)c34)C2)cc1 (centres undefined),35µM
CCN1CCN(C(=O)c2ccc(-n3nc(C)c(-c4ccc(C)cc4)c3NC(C)=O)cc2)CC1,–
O=C(NC1CCCN(c2nc3ncccc3o2)C1)c1ccc(Cl)nc1 (centres undefined),–
COc1ccc(Oc2coc3cc(OC)ccc3c2=O)cc1,–
CC(=O)Nc1ccc(S(=O)(=O)N2CC[C@@H](CC(=O)O)[C@@H](CCN3CCCCC3)C2)cc1,–
NC(=O)[C@@H](Cc1c[nH]c2ccccc12)NC(=O)[C@H]1CN(C(=O)c2cccc(F)c2)CCN1C(=O)C1CCNCC1,–
Cc1noc(-c2ccc(OC3CN(C(=O)c4sccc4C)C3)cc2)n1,–
Cc1ccc2cc(CN(CC(C)C)S(=O)(=O)c3ccc(Cl)cc3)c(=O)[nH]c2c1,–
Cc1cc(C)c2c(CN3CCN(c4ccc(F)cc4)CC3)cc(=O)oc2c1,–
NCc1ccc(-c2cccc(Cl)c2)cc1,–
Cc1ccc(OCCC(=O)N2CCN(S(=O)(=O)c3cccs3)CC2)cc1,–
CN(C)CCCOC(=O)c1cc(C(C)(C)C)cc(C(C)(C)C)c1,–
COc1ccc(OC)c(-c2ncc3c(n2)OCCN(c2cccc(C(F)(F)F)c2)C3=O)c1,–
COc1ccc(C2(C(=O)N[C@H]3COC[C@H]3Cc3cc(C)no3)CCCC2)cc1,–
O=c1oc2ccc(Cl)cc2cc1-c1csc(Nc2cccc(F)c2)n1,–
CCOC(=O)C1CCN(C(=O)CCC(=O)N2CCN(c3cccc(Cl)c3)CC2)CC1,–
O=C1COc2ccc(-c3csc(Nc4ccc(F)cc4)n3)cc2N1,–
CCn1cc(C#N)c(=O)n(Cc2coc(-c3ccc(Cl)cc3)n2)c1=O,–
O=C(Nc1ccc2c(c1)OCCO2)C1CN(S(=O)(=O)C2CC2)CC12CCCCC2 (centres undefined),–
CCc1nc(CN2CC[C@@H](c3ccc4c(c3)OCO4)[C@H](O)C2)c(C)[nH]1,25µM
CCOC(=O)c1nn(Cc2ccc(OC)cc2)c2c1CN(C(=O)c1ccc3nc[nH]c3c1)CC2,32µM
SMILES,KDM5B inh
CC(C)c1ccc(C(NC(=O)c2nn(C)c(=O)c3ccccc23)C(C)C)cc1 (centres undefined),–
CC1(C(=O)NCCCn2ccnc2)COCc2cnc(Nc3ccccc3)nc21 (centres undefined),–
O=C1CCN(C(=O)[C@@H]2CCCN2Cc2cccc(OC(F)(F)F)c2)CCCCCCN1,–
CC1(C)CCC(NC(=O)C2CCC2)c2ccccc21 (centres undefined),–
Clc1cc(NCCOc2ccccc2)n2nccc2n1,–
O=C(NC1CCN(c2cc(-c3ccc(F)cc3)[nH]n2)CC1)c1cccc2[nH]ccc12,32µM
O=C(NC1CCCCCC1)C1(Cc2nc3ccccc3s2)CCCC1,–
O=C(Nc1ccc(F)cc1)c1ccc2c(Cl)c3c(nc2c1)CCC3,–
O=C(CCC1CCCN(S(=O)(=O)c2ccccc2F)C1)NCc1cccs1 (centres undefined),–
O=C(NCC1Cn2cccc2C(=O)N1Cc1ccccc1)c1ccncc1 (centres undefined),–
CCn1nc(C(=O)NCC2(c3ccccc3)CCC2)c2ccccc2c1=O,–
O=C1COc2ccc(OCC3CC3)nc2CN1Cc1ccc(C(F)(F)F)cc1,–
C[C@]1(CO)[C@H]2Cc3sc(NC(=O)C4CCCCC4)nc3[C@@H](CC(=O)O)[C@]2(C)CC[C@H]1O,–
O=C(NC12CC3CC(CC(C3)C1)C2)C1(c2cccc(F)c2)CCC1,–
CC#CCn1cc2c3c(cccc31)[C@H](CC(C)C)N[C@H](C(=O)NCc1ccc(OC)cc1)C2,–
CCCCNC(=O)c1nnn2cc(-c3ccc(Cl)cc3)[nH]c(=O)c12,8.91µM
CCOc1ccc(NC(=O)Cc2c(C(=O)O)n(C)c3ccccc23)cc1,–
CNC(=O)CCn1ncc2cc(OCc3ccccc3-c3ccccc3F)ccc21,–
COc1cccc(-c2nc3ccccc3c(=O)n2NC(=O)c2ccc(Cl)c(Cl)c2)c1,–
O=C(Cc1ccc(F)cc1)N1CCC2(C1)C(=O)N(CCc1ccccc1)c1ccccc12 (centres undefined),–
COc1ccc(-c2nc(C3CC(=O)N(c4ccc(C)cc4)C3)no2)c(OC)c1 (centres undefined),25.1µM
CSc1cccc(NC(=O)Cn2c(Nc3cc(C)cc(C)c3)nc(C)cc2=O)c1,28µM
Cc1nn(-c2ccc(F)cc2)c(-n2cccc2)c1C(=O)N1CCc2ccccc2C1,–
CCOc1ccc(NC(=O)COc2ncnc3ccc(Br)cc23)cc1,–
CC1CCc2c(-c3cccc(O)c3)nc3ccc4ccccc4c3c2C1 (centres undefined),–
